# Source: PubChem BioAssay (several laboratories)
# Anthrax LF inh2: blocks Bacillus anthracis lethal factor protease | AID 588501 | P15917 | actives 0.12% (n = 360,000) | multiplex microsphere protease cleavage assay, LF | inhibition, % at 10 µM
# Target sequence (P15917 whole entry, looked up): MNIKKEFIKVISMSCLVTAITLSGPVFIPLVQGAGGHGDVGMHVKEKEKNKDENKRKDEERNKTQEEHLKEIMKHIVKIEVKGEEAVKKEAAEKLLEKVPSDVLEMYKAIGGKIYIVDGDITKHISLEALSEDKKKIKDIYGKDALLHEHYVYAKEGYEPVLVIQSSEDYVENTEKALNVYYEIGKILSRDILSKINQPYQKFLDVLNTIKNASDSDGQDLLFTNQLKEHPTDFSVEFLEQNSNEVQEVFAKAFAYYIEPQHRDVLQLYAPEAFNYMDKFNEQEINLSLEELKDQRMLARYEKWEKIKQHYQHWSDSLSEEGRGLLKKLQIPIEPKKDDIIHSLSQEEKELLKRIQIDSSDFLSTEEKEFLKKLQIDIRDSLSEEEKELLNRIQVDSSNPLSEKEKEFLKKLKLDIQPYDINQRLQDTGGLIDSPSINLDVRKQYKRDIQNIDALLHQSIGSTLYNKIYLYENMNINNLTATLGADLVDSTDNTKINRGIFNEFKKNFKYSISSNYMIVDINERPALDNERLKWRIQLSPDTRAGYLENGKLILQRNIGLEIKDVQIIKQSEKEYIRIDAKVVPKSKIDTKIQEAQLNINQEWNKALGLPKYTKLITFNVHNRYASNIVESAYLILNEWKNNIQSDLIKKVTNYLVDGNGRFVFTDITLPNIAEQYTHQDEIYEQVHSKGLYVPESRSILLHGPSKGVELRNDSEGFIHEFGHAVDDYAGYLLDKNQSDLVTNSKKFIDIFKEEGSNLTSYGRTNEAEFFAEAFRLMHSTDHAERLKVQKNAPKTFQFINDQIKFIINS
# CCHF vOTU inh: blocks the CCHF virus ovarian tumor domain protease; CCHFV vOTU protease, Pep-AMC fluorescence; actives 0.55% (n = 370,000); inhibition, % at 11.5 µM; in the data active = inhibition above about 30%
# 3CLpro inhibitor: SARS-CoV 3CLpro protease inhibition. P0C6X7. recombinant SARS-CoV 3CLpro, quenched FRET peptide cleavage. inhibition, % at 6 µM. actives 0.14% (n = 290,000). AID 1706; in the data active = inhibition above about 12%
# BoNT F protease: inhibitors of Botulinum neurotoxin F light chain protease; inhibition, % at 10 µM; Multiplex microsphere protease cleavage assay, flow cytometry; AID 588497; actives 0.22% (n = 360,000); in the data active = inhibition above about 35%, passing the limit was not always enough; inconclusive = no clear call, values can overlap the other calls
# BoNT-A LC inh2: BoNT A light chain protease inhibition; multiplex microsphere protease substrate cleavage, flow cytometry; inhibition, % at 10 µM; actives 0.17% (n = 360,000); AID 588499
# Bead autofluor: compound fluorescence in toxin protease inhibitor counterscreen | actives 3.1% (n = 360,000) | fluorescence intensity (test concentration not listed) | compound autofluorescence counterscreen, microsphere flow cytometry; active compounds read high; in the data active = fluorescence intensity above about 16000; inconclusive = no clear call, values can overlap the other calls
# A number is an active result; 0 = inactive; ? = inconclusive; - = no result shown. Compounds with a hit are over-represented: about 3.9% of the library has one in this group of screens. Rule as the data show it, unless noted: active = inhibition above about 30%; inconclusive = no clear call, values can overlap the other calls; inactive = below that.
SMILES,Anthrax LF inh2,CCHF vOTU inh,3CLpro inhibitor,BoNT F protease,BoNT-A LC inh2,Bead autofluor
O=C(NC1CCCCC1)C(c1ccco1)N(C(=O)C(F)(F)F)C1CC1 (centres undefined),0,0,0,0,0,0
Cc1ccc(N(CC(=O)N2CCOCC2)S(C)(=O)=O)cc1,0,0,0,0,0,0
COc1cc(NC(=O)c2ccco2)c(OC)cc1NC(=O)CCC(=O)Nc1cc(C)ccc1C,0,0,0,0,0,20046
COc1ccc(/C=N/N2CCN(c3ccccc3OC)CC2)cc1OC,0,0,0,0,?,16494
COc1cccc(N=C(N)N)c1,0,0,0,0,0,0
O=C(CN1CCCCCC1)Nc1cccc(Br)c1,0,0,0,0,0,20288
COc1cc(NC(=O)c2cccnc2)ccc1-c1cc2ccccc2oc1=O,-,0,0,-,-,-
O=C(Nc1ccc(S(=O)(=O)N2CCc3ccccc3C2)cc1)C1CCCO1 (centres undefined),0,0,0,0,0,0
COc1ccc(OCCCn2cc(/C=C3/C(=N)N4C=C(C)SC4=NC3=O)c3ccccc32)cc1,0,0,0,0,0,0
Cn1c(=O)c2cc(NCc3ccccc3)nnc2n(C)c1=O,0,96.3,0,0,0,0
O=C1CCc2cc(NS(=O)(=O)c3ccc([N+](=O)[O-])cc3)cc3c2N1CC3,0,0,-,0,0,?
Cc1c(NS(=O)(=O)c2ccc3[nH]c(=O)[nH]c3c2)c(=O)n(-c2ccccc2)n1C,0,0,0,0,0,20240
COC(=O)c1cnc(N2CCOCC2)nc1C(F)(F)F,0,0,0,0,0,0
Nc1ccc(C#Cc2ccccc2)cc1,0,0,0,0,?,20219
Cc1ccccc1C(=O)NC1CCCCN(C)C1=O (centres undefined),-,0,-,-,-,-
O=S(=O)(c1ccc(SCc2ccc(Br)cc2)nc1)N1CCCCC1,0,0,-,0,0,?
COc1cccc(NC(=O)C(C)C)c1,0,0,-,0,0,0
COC(=O)c1ccccc1NC(=O)COC(=O)CSCC(=O)N1CCOCC1,0,0,0,0,0,23481
CC1(C(=O)NC2CCCCC2)CCC(=O)N1Cc1ccc2c(c1)OCO2 (centres undefined),0,0,0,0,0,0
CCn1c(C)nc2cc(C(=O)NNC(=S)Nc3ccc(OC)cc3)ccc21,0,0,0,0,0,0
CCOC(=O)C(Cc1c(F)cccc1F)(NC(C)=O)C(=O)OCC,0,0,0,0,0,21936
CCOC(=O)C1CCCN(C/C=C/c2ccccc2[N+](=O)[O-])C1 (centres undefined),0,0,0,0,0,16661
COc1ccc(S[C@]2(C(=O)N(C)C)CC(=O)N(c3ccccc3)[C@@H]2c2ccc(OC)cc2)cc1,-,0,-,-,-,-
COc1cnn(C(C)(C)C)c(=O)c1Cl,0,0,0,0,?,19156
O=S1CCCSC1c1cccnc1 (centres undefined),0,0,0,0,0,21912
SMILES,Anthrax LF inh2,CCHF vOTU inh,3CLpro inhibitor,BoNT F protease,BoNT-A LC inh2,Bead autofluor
Cc1ccc(-c2nnc(SCC(=O)NC3CCCC3)n2N)cc1,0,0,-,0,0,0
CCC(NC(=O)OC(C)(C)C)C(=O)Oc1ccc2c3c(c(=O)oc2c1)CCC3 (centres undefined),0,0,0,0,0,17288
C[C@H]1CN([C@@H](C)CO)C(=O)Cc2cc(NC(=O)CCC(F)(F)F)ccc2O[C@H]1CN(C)S(=O)(=O)c1ccc(Cl)cc1,0,0,-,0,0,0
O=C(NCc1ccc2c(c1)OCO2)C1CCN(S(=O)(=O)N2CCCCC2)CC1,0,0,0,0,0,0
O=C1CN(C(=O)CN2CCN(S(=O)(=O)c3ccccc3)CC2)c2ccccc2N1,0,0,-,0,0,0
Cc1cccc(Nc2ncccc2C(=O)NCc2cccs2)c1C,0,0,0,0,0,0
N=c1ncn(CC(O)CN2CCOCC2)c2nc(N3CCOCC3)[nH]c12 (centres undefined),0,0,0,0,0,22533
Cc1cc(C(=O)Nc2sc3c(c2C#N)CCC(C)C3)no1 (centres undefined),0,0,0,0,0,0
O=C1COc2ccc(OCc3ccc(F)cc3)cc21,0,0,0,0,0,23249
